aSyn 5UTR act = Activators via SNCA 5'UTR binding, MLPCN; activity score, % (tested at 7.5 µM), hits read low; hit rate 7.1% among 300,000; AID 1814, 2009; alpha-synuclein 5'UTR reporter, activators screen; in the data active = activity score below about -60%
Numbers without * were called inactive. The list is a sample of the results.

SMILES	aSyn 5UTR act
CC(C)OC(=O)c1ccc(NC(=O)CSc2nc3ncccc3[nH]2)cc1	-62.1*
CCc1ccc(NC(=O)Nc2ccc3c(c2)CCC3)cc1	-125.5*
O=C(c1nn2c(C(F)(F)F)cc(-c3ccco3)nc2c1Br)N1CCCc2ccccc21	92.9
COc1ccc(NC(=O)c2ccc(-c3ccccc3Cl)o2)cc1	-156.2*
COc1ccc(C2CC2/C(=N/OC(=O)c2cccs2)c2ccccc2)cc1 (stereo not given)	-152.6*
O=c1c2cc(Br)ccc2[nH]c(=S)n1Cc1ccccn1	-70.0*
CC(C)N1CN=C(Nc2nc3ccccc3o2)NC1	-70.5*
CC1=C(CC(=O)c2ccccc2)C(=O)c2ccccc2C1=O	-79.4*
COc1cc2nc(CN(C)Cc3ccc(OC)c(OC)c3OC)[nH]c(=O)c2cc1OC	-90.4*
Cn1cccc1/C=C1\CCC/C(=C\c2cccn2C)C1=O	-153.8*
Cc1nc2c(ccc3nc(NC(=O)c4ccc5c(c4)OCCO5)sc32)s1	-116.6*
COc1ccc(/C=N/Nc2nc(N)cc(Cl)n2)cc1OC	-74.5*
O=C(NCCCc1ccccc1)c1ccc([N+](=O)[O-])cc1Cl	-82.7*
COCCNC(=O)/C(C#N)=C/c1cc(C)n(-c2ccc(C)cc2)c1C	-133.4*
NNC(=O)c1ccc2nc(-c3ccc(Br)cc3)cn2c1	-154.0*
COC(=O)c1ccc(CN2C(=O)NC(Cc3c[nH]c4ccccc34)C2=O)cc1 (stereo not given)	-95.5*
COc1ccccc1C(=O)Nc1ccc(Br)cc1C	-96.2*
Cc1cc(NC(=O)CCCS(=O)(=O)c2nc(-c3cccs3)cc(C(F)(F)F)n2)no1	-91.9*
CC(=O)Nc1ccc(S(=O)(=O)NC2=C(N3CCN(C)CC3)C(=O)c3ccccc3C2=O)cc1	70.6
Oc1ccc(N=C/C=C/c2cccc(Br)c2)cc1-c1nc2ccccc2s1	-98.5*
Cc1nc2c(sc3nc4c(cc32)COC(C)(C)C4)c(=O)n1CC(=O)NCc1ccco1	-69.3*
Cc1ccc(NC(=O)c2c(C)nc3ccccn23)cc1C	-152.1*
O=C(COC(=O)c1ccccc1NCc1ccco1)Nc1ccc2c(c1)OCO2	-66.5*
C(=N\N1CCN(c2ccccn2)CC1)/c1ccccn1	-115.1*
CC(C)OCCCNC(=O)C(=O)N/N=C/c1ccc(OCc2ccccc2)cc1	-66.8*
SMILES	aSyn 5UTR act
C=CCn1cccc(C(=O)Nc2ccc(OCC)cc2)c1=O	-154.6*
Cc1ccc(/C=N/NC(=O)Cc2ccc(Cl)cc2)c(O)c1	66.4
CCOc1ccc(/C=C/C(=O)c2ccccc2)cc1	-178.8*
COc1ccc(C(=O)NC(=S)NNC(=O)c2ccc3ccccc3n2)cc1	73.1
O=C(C1CCCN(c2ncnc3c2nc2n3CCCCC2)C1)N1CCN(c2ccccc2)CC1 (stereo not given)	-148.2*
COc1ccc(C2CC(c3cccs3)=NN2c2nc(-c3ccccc3)cs2)cc1OC (stereo not given)	-64.4*
Fc1ccc(-c2nnn(Cc3ccccc3Cl)n2)cc1	-68.9*
N#CC1=C(SCC(=O)c2ccc(Cl)cc2)NC2=C(C(=O)CCC2)C1c1ccco1 (stereo not given)	-173.1*
CNC(=O)c1cc2c(cn1)[nH]c1ccccc12	-98.4*
O=S(=O)(Cc1nc2ccccc2s1)c1ccccc1	-68.7*
Cc1ccc2nc(NC(=O)[C@H](C)N3C(=O)C4CC=CCC4C3=O)sc2c1 (stereo not given in full)	62.8
O=c1oc2ccc3ccccc3c2cc1-c1nc2ccccc2o1	-86.9*
Fc1ccccc1N=C1NN=C(c2ccccc2)CS1	-199.2*
COc1ccc(-c2cc(C(=O)Nc3cccnc3)no2)cc1OC	-187.2*
Fc1ccc(N/N=C/c2cccnc2)c(F)c1	-114.1*
COc1ccc(NC(=O)c2ccc([N+](=O)[O-])s2)c([N+](=O)[O-])c1	-92.2*
O=[N+]([O-])c1ccc2nc(-c3ccccc3)[nH]c2c1	-121.4*
O=C(O)Cc1sc(N/N=C\c2ccccc2)nc1-c1ccccc1	-255.9*
COC(=O)Cc1csc(Nc2ccccc2Cl)n1	-86.1*
Cn1c(=O)n(C)c2cc(NC(=O)c3cc4ccccc4o3)ccc21	-146.0*
O=[N+]([O-])c1ccc(CSc2nc3ccccc3[nH]2)cc1	-114.2*
CC1(C)Cc2nc3sc4c(SCC(=O)NCc5ccccc5)ncnc4c3cc2CO1	64.0
Cc1ccc(-c2nc(C=Nc3ccccc3)c(O)o2)cc1	-101.7*
COc1ccc(NC(=O)c2cccs2)cc1	-148.7*
CC(C)CC1NC(=O)N(CC(=O)c2ccc3c(c2)OCCO3)C1=O (stereo not given)	-115.2*
SMILES	aSyn 5UTR act
CC(=O)c1ccc(N2Cc3ccccc3C2=NC(=O)c2cccs2)cc1	-69.4*
Brc1ccc(/C=N/Nc2nc3ccccc3o2)cc1	-190.6*
O=[N+]([O-])c1cc(-c2nc(-c3ccncc3)no2)ccc1Cl	-79.3*
C/C(=N\Nc1nc(-c2ccccc2O)nc2ccccc12)c1ccccc1	-90.9*
O=C(NCc1csc(-c2cccs2)n1)C1CCCCC1	-66.7*
CCOC(=O)/C(=C\c1ccccc1)NC(=O)c1ccccc1	-105.1*
Cc1ccc(N2C(=O)CC(SCC(=O)Nc3ccc(S(N)(=O)=O)cc3)C2=O)cc1 (stereo not given)	-76.5*
CC(C)COc1ccc(C(=O)Nc2ncn[nH]2)cc1	-66.3*
O=C(N/N=C/c1cccs1)c1cc(-c2cccc3ccccc23)n[nH]1	-104.0*
CN(C)S(=O)(=O)Oc1ccc(C(=O)Nc2cccc(Cl)c2)cc1	-243.6*
CCN=C1NN=C(c2c[nH]c3ccccc23)CS1	-68.0*
N#CC(=C1CCCC1)c1nc(-c2ccccc2O)cs1	-209.5*
Cc1ccc(C(=O)O/N=C(\N)c2ccc(Br)cc2)cc1C	-135.8*
CCOc1ccc2nc(SCC)[nH]c2c1	-118.2*
Cc1ccc(C(=O)Nc2ccccc2C(=O)Nc2ccccn2)cc1Cl	-70.4*
COc1ccc(/C(C)=N/Nc2ccc(C(=O)O)cc2)cc1OC	-137.3*
CCOc1ccc(C(=O)COC(=O)c2c(-c3ccccc3)noc2C)cc1	-62.7*
Cc1ccc2[nH]c3c(c2c1)CC/C(=C/c1ccccc1)C3=O	-194.1*
COc1cccc(/C=C/C(=O)OCC(=O)N2c3ccccc3NC(=O)C2(C)C)c1	-69.8*
O=C(Nc1nc(=O)c2ccccc2s1)c1ccccc1	-156.6*
COc1ccc(/C=C/C(=O)Nc2ccccc2C)cc1S(=O)(=O)N1CCOCC1	-86.7*
O=[N+]([O-])c1ccc(/C=N/n2cnc3ccccc32)s1	68.5
C/C(=N\Nc1ccc(C(=O)O)cc1)c1ccc(-n2ccnc2)cc1	-70.2*
COc1cccc(C(=O)Nc2ccc(NC(=O)c3ccco3)nc2)c1	-161.8*
NNC(=S)Nc1ccccc1Cl	-185.5*
SMILES	aSyn 5UTR act
CC(=O)c1cccc(Nc2c3c(nc4ccccc24)CCC3)c1	75.5
Cc1ccnc(NC(=O)CCC(=O)c2cccs2)c1	84.0
Oc1ccc(-c2cccc(-c3ccc(O)cc3)n2)cc1	-67.9*
Cc1ccc(C(=O)/C=C\C(=O)c2ccc(C)cc2)cc1	-63.3*
COc1cccc(-c2csc(NC(=O)Nc3ccccc3)n2)c1	-165.6*
COc1ccc(OC)c(Nc2nc(-c3sc(NC(=O)CC(C)C)nc3C)cs2)c1	57.9
CC(=O)Nc1nc(-c2ccc3c(c2)CCN3S(C)(=O)=O)cs1	-207.0*
O=C(/C=C/Nc1ccc(F)cc1)c1ccco1	-143.6*
COc1ccc2c(CC(=O)N3CCc4ccccc43)coc2c1	-104.5*
O=C(NCc1ccco1)c1cccc(-c2nnc(-c3ccccc3)o2)c1	-71.0*

Compound activity from PubChem.
